# ± gives the standard deviation of the averaged measurements.
# Key:
# Test in all cases: cell viability (% of vehicle); higher = less cytotoxic
# HCI01 [1] = cells of a triple-negative basal-like breast cancer xenograft; details: 10 µM; 72 h
# HCI03 = cells of an ER-positive luminal breast cancer xenograft; details: 10 µM; 72 h
# HCI09 = cells of a triple-negative luminal androgen receptor type breast cancer xenograft; details: 10 µM; 72 h
# HCI11 = cells of an ER-positive luminal breast cancer xenograft; details: 10 µM; 72 h
# HCI13 = cells of an ER-positive luminal breast cancer xenograft; details: 10 µM; 72 h
# HCI16 = cells of a triple-negative basal-like breast cancer xenograft; details: 10 µM; 72 h
# UCD52 [2] = cells of a triple-negative basal-like breast cancer xenograft; details: 10 µM; 72 h
# WHIM2 [3] = cells of a triple-negative basal-like breast cancer xenograft; details: 10 µM; 72 h
# HCI01 [4] = details: 1 µM; 72 h
# UCD52 [5] = details: 1 µM; 72 h
# WHIM2 [6] = details: 1 µM; 72 h
# WHIM30 [7] = cells of a triple-negative basal-like breast cancer xenograft; details: 1 µM; 72 h
# WHIM30 [8] = details: 10 µM; 72 h
SMILES,cell viability (HCI01 [1]),cell viability (HCI03),cell viability (HCI09),cell viability (HCI11),cell viability (HCI13),cell viability (HCI16),cell viability (UCD52 [2]),cell viability (WHIM2 [3]),cell viability (HCI01 [4]),cell viability (UCD52 [5]),cell viability (WHIM2 [6]),cell viability (WHIM30 [7]),cell viability (WHIM30 [8])
CCC1OC(=O)CC(O)C(C)C(OC2OC(C)C(OC3CC(C)(O)C(O)C(C)O3)C(N(C)C)C2O)C(CC=O)CC(C)C(=O)C=CC(C)=CC1COC1OC(C)C(O)C(OC)C1OC.O=C(O)C(O)C(O)C(=O)O (centres undefined) [Tylosin tartrate],75.1 ± 40,165,88.2 ± 5.5,82.3,97.3 ± 33,126,85.2 ± 5.8,110.8 ± 0.8,–,–,–,–,–
NC(=O)OCC(COC(N)=O)c1ccccc1 [Felbamate],71.2 ± 42,137,90.7 ± 10,95.3,103 ± 8.3,101,81.2 ± 7.7,99.5 ± 11,–,–,–,–,–
Cc1c(OCC(F)(F)F)ccnc1CS(=O)c1nc2ccccc2[n-]1.[Na+] (centres undefined) [Lansoprazole sodium],181 ± 1.4,145,124 ± 9,163,135 ± 5.7,152,138.2 ± 0.31,143 ± 9.9,–,–,–,–,–
CCc1cnn2c(NCc3ccc[n+]([O-])c3)cc(N3CCCCC3CCO)nc12 (centres undefined),38.1 ± 3.4,–,62.5 ± 35,72.6,–,92.9,42.1 ± 6.4,48.7 ± 12,46.8,29.2,38.1,34.9,66.2 ± 6.1
CCOC(=O)c1c(C)n(C)c2ccc(O)cc12 [Mecarbinate],72.1 ± 43,152,111 ± 4.2,90.9,135 ± 14,115,87.3 ± 3.8,99.6 ± 22,–,–,–,–,–
CC(O)C(=O)O.CC(O)C(=O)O.CN1CCN(c2ccc3c(c2)NC(=C2C(=O)N=c4cccc(F)c4=C2N)N3)CC1 [Dovitinib Dilactic acid],43.1 ± 5.7,–,19.9 ± 0.23,66,79 ± 2.3,44.4,21.9 ± 2.9,52.2 ± 12,103,89.6,96.9,77.8,–
CC(=O)NC1C(N=C(N)N)C=C(C(=O)O)OC1C(O)C(O)CO (centres undefined) [Zanamivir],82.4 ± 58,156,96 ± 12,90.8,108 ± 2.3,113,90.4 ± 1.5,106 ± 31,–,–,–,–,–
CC[C@@]1(O)C(=O)OCc2c1cc1n(c2=O)Cc2cc3c(CN(C)C)c(O)ccc3nc2-1.Cl [Topotecan HCl],38 ± 13,–,35.2 ± 10,51.9,54.7 ± 1.9,69.1,42 ± 7.3,43.7 ± 2.5,65.4,93.4,49.6,41.7,82.1 ± 9.8
O=C(c1cc(Cc2n[nH]c(=O)c3ccccc23)ccc1F)N1CCN(C(=O)C2CC2)CC1,166 ± 50,112,72.2 ± 9.9,129,103 ± 5.2,166,117 ± 16,105 ± 6.3,–,–,–,–,–
COc1ncc(-c2ccc3nccc(-c4ccnnc4)c3c2)cc1NS(=O)(=O)c1ccc(F)cc1F,64.11 ± 0.34,65.6,26.64 ± 0.21,70.3,–,147,43.4 ± 1,49.7 ± 7.6,53,23.2,31.9,48,42.9 ± 2.3
CCOC(=O)C(CCc1ccccc1)NC1CCc2ccccc2N(CC(=O)O)C1=O.Cl (centres undefined) [Benazepril HCl],107 ± 11,159,130 ± 41,93.5,196 ± 40,161,130 ± 7.6,107 ± 13,–,–,–,–,170 ± 22
COc1ccc(O)cc1 [Mequinol],91 ± 10,108,101 ± 13,70.4,124 ± 32,118,71 ± 7.1,96.5 ± 20,–,–,–,–,100 ± 2.8
CNC(=O)C(Cc1c[nH]c2ccccc12)NC(=O)C(CC(=O)NO)CC(C)C (centres undefined),141 ± 3.8,116,88.9 ± 9.2,129,92.5 ± 5.4,140,126 ± 16,105 ± 14,–,–,–,–,–
CC(=O)OCC(=O)C1(O)CCC2C3CCC4=CC(=O)CCC4(C)C3C(=O)CC21C (centres undefined) [Cortisone acetate],119 ± 17,130,119 ± 47,105,96.1 ± 13,140,106 ± 31,112 ± 19,–,–,–,–,119 ± 6.2
Cc1cc(C#N)cc(C)c1Oc1nc(Nc2ccc(C#N)cc2)nc(N)c1Br [Etravirine (TMC125)],107 ± 6.5,127,91.9 ± 4.6,93.4,86.559 ± 0.026,109,99.3 ± 18,92.3 ± 3.6,–,–,–,–,137.8 ± 0.96
CNCC(O)C(O)C(O)C(O)CO.Cc1c(Nc2ncccc2C(=O)O)cccc1C(F)(F)F [Flunixin Meglumin],135 ± 49,120,141 ± 44,103,133 ± 14,105,77.6 ± 16,130 ± 17,–,–,–,–,107 ± 2.9
CC(=O)Oc1cccc2c1C(=O)c1c(OC(C)=O)cc(C(=O)O)cc1C2=O [Diacerein],57 ± 39,93.9,79.1 ± 34,77.8,109 ± 11,146,98.6 ± 6.8,123 ± 39,–,–,–,–,60.3 ± 16
OCCOCCN1CCN(C2=Nc3ccccc3Sc3ccccc32)CC1 [Quetiapine],122 ± 13,109,94.9 ± 23,94.1,116 ± 8.1,94.1,101 ± 4,104 ± 5.5,–,–,–,–,131 ± 13
COc1ccccc1OCC(O)CN1CCN(CC(=O)Nc2c(C)cccc2C)CC1 (centres undefined) [Ranolazine],136 ± 2.8,96.3,134 ± 75,103,120 ± 35,120,89.4 ± 19,109 ± 19,–,–,–,–,130 ± 17

SMILES,cell viability (HCI01 [1]),cell viability (HCI03),cell viability (HCI09),cell viability (HCI11),cell viability (HCI13),cell viability (HCI16),cell viability (UCD52 [2]),cell viability (WHIM2 [3]),cell viability (HCI01 [4]),cell viability (UCD52 [5]),cell viability (WHIM2 [6]),cell viability (WHIM30 [7]),cell viability (WHIM30 [8])
CCCCCCCCCCCCCCCCO [1-Hexadecanol],108 ± 3.9,95.9,97.8 ± 12,95.2,107 ± 84,109,67.1 ± 5.9,94.2 ± 11,–,–,–,–,84.7 ± 8.4
Nc1ccn(C2OC(CO)C(O)C2(F)F)c(=O)n1 (centres undefined) [Gemcitabine],70.3 ± 11,95.9,75.1 ± 9.5,112,118 ± 5.3,64.7,100.6 ± 0.62,78.9 ± 22,–,–,–,–,119 ± 12
NC(=O)N1c2ccccc2C=Cc2ccccc21 [Carbamazepine],107 ± 2.9,103,94.3 ± 32,106,91.8 ± 1.1,99.6,85.8 ± 4.4,75.2 ± 22,–,–,–,–,98.8 ± 4.5
NCCCC(O)(P(=O)([O-])O)P(=O)(O)O.[Na+] [Alendronate sodium],102 ± 7.7,111,95.1 ± 18,97.3,97.6 ± 3.9,97.1,79 ± 5.8,93.7 ± 13,–,–,–,–,116 ± 8.4
Cc1ccc(-n2nc(C(C)(C)C)cc2NC(=O)Nc2ccc(OCCN3CCOCC3)c3ccccc23)cc1 [BIRB 796 (Doramapimod)],138 ± 41,89.6,93.5 ± 19,71.1,48.5 ± 3.4,87.4,62.1 ± 7,89.8 ± 8,–,–,–,–,103 ± 18
CNS(=O)(=O)Cc1ccc2[nH]cc(CCN(C)C)c2c1.O=C(O)CCC(=O)O [Sumatriptan Succinate],89.3 ± 18,110,89.6 ± 31,82.8,81.4 ± 5.5,120,101 ± 13,106 ± 18,–,–,–,–,106 ± 4.2
COC(=O)Nc1nc2ccc(Sc3ccccc3)cc2[nH]1 [Fenbendazole],193 ± 48,129,182 ± 25,129,155 ± 32,153,121.4 ± 0.081,142 ± 20,–,–,–,–,–
Cc1nc(C(=O)NCC(=O)O)c(O)c2ccc(Oc3ccccc3)cc12,122 ± 2.7,189,88.7 ± 11,140,113 ± 4.4,88.2,107 ± 14,160 ± 8.2,–,–,–,–,116 ± 14
Cc1cccc(Nc2ccncc2S(=O)(=O)NC(=O)NC(C)C)c1 [Torsemide],84.3 ± 43,140,95.4 ± 16,93.5,120 ± 21,127,106 ± 1.8,106 ± 1.5,–,–,–,–,171 ± 13
Nc1ccc(S(=O)(=O)c2ccc(N)cc2)cc1 [Dapsone],114 ± 18,146,111 ± 3.1,116,118 ± 22,158,116 ± 4.3,115 ± 8.2,–,–,–,–,117 ± 10
Cc1ccc(Nc2nccc(N(C)c3ccc4c(C)n(C)nc4c3)n2)cc1S(N)(=O)=O.Cl,166 ± 30,77.2,61.1 ± 13,85.4,110 ± 6.2,92,90.5 ± 2.9,152 ± 5.7,–,–,–,–,144 ± 6
O=C(O)CCc1nc(-c2ccccc2)c(-c2ccccc2)o1 [Oxaprozin],121 ± 25,102,89.1 ± 2.8,106,108 ± 1.6,122,99.29 ± 0.38,101 ± 11,–,–,–,–,151 ± 17
CC(C)(Oc1ccc(C2CC2(Cl)Cl)cc1)C(=O)O (centres undefined) [Ciprofibrate],96 ± 14,126,94.3 ± 11,79.4,110 ± 12,114,96.2 ± 2.9,120 ± 3.9,–,–,–,–,127 ± 15
CS(=O)(=O)c1ccc(C(O)C(CO)NC(=O)C(Cl)Cl)cc1 (centres undefined) [Thiamphenicol],109 ± 26,104,85.8 ± 3.5,82.9,64.4 ± 4.1,103,84.7 ± 13,107 ± 29,–,–,–,–,122 ± 6.1
CCOC(=O)C1=C(C)NC(C)=C(C(=O)OC)C1c1cccc(Cl)c1Cl (centres undefined) [Felodipine],116 ± 5,117,118 ± 6.6,114,112 ± 15,97.9,88.5 ± 2.3,102 ± 10,–,–,–,–,124 ± 2.7
COC(=O)C1=C(C)NC(C)=C(C(=O)OC(C)C)C1c1cccc2nonc12 (centres undefined) [Isradipine (Dynacirc)],111 ± 18,118,48.7 ± 41,91.9,109 ± 6.2,117,76.2 ± 9.4,92.5 ± 11,–,–,–,–,88.7 ± 3.6
CSc1nc2cc(Oc3cccc(Cl)c3Cl)c(Cl)cc2[nH]1 [Triclabendazole],99.7 ± 4.9,108,83 ± 23,97.1,47.9 ± 7.4,127,89.2 ± 6.4,124 ± 34,–,–,–,–,134 ± 14
Cl.Nc1ncnc2nc[nH]c12 [Adenine HCl],124 ± 9.7,126,112 ± 4.7,117,87.7 ± 10,147,165 ± 5.9,106 ± 4.3,–,–,–,–,101 ± 7.6
Cn1c(=O)c2[nH]cnc2n(C)c1=O.Cn1c(=O)c2[nH]cnc2n(C)c1=O.NCCN [Aminophylline],98 ± 18,95.2,93.6 ± 9.1,99.4,101 ± 5.1,75.8,72 ± 16,97.4 ± 7.5,–,–,–,–,92.5 ± 24

# Reference: the supplement of paper PMC6992640
